Source: PubChem
PTHR1 agonist = agonists of human PTHR1 parathyroid hormone receptor; Q03431; HEK293 GP2 PTHR1 cells, GloSensor cAMP luminescence, 1 h; Potency, µM (doses to about 115 µM), for inactives: at the top dose activation, hits mostly activators; 0.075% of 410,000 active; AID 743266; note: nearly all actives have a fitted effect of over 55% in size
Target sequence (Q03431 whole entry, looked up): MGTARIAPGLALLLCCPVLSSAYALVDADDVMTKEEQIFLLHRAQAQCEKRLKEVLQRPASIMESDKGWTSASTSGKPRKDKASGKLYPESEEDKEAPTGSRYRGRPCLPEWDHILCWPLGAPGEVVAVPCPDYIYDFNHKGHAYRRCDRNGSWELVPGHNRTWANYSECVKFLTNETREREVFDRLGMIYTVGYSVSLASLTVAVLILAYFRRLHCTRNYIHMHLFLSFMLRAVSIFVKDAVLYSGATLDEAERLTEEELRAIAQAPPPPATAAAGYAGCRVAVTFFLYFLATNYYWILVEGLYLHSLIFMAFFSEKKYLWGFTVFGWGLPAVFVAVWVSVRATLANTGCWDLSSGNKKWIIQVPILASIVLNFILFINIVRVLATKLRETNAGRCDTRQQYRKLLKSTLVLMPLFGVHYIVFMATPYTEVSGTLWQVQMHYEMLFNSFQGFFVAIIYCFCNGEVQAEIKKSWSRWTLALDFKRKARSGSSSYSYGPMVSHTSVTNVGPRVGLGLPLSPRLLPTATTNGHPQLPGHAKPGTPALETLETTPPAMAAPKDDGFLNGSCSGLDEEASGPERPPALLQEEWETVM
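HEK-293-derived GP2 cells expressing PTHR1 and a GloSensor cAMP reporter, 3,000/well, plated overnight, given luciferin plus IBMX (each 0.5 mM as added) for 1 h at 37 °C, then compound for 1 h at 37 °C. Luminescence was read after 15 min at room temperature.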
GLP-1R inv ag = inverse agonists of human GLP-1 receptor; 1.6% of 410,000 active; Potency, µM (highest dose often 38.3 µM), for the others: at the highest dose activity change, negative = inhibition, actives largely listed as inhibitors; AID 624417; HEK293 GLP-1R CRE-luciferase, luminescence, 24 h; GLP-1R form is constitutively active; note: % is set by controls: 0 for no effect and ±100 for the full control effect; nearly all actives have a fitted effect of over 55% in size
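Inverse agonists were sought by their lowering of basal cAMP reporter luciferase output in HEK293 cells stably carrying constitutively active human GLP-1R, after 24 h compound treatment.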
GLP-1R agonist = activates the human GLP-1 receptor; P43220; HEK293 GLP-1R CRE-luciferase, luminescence, 4-6 h; cells express a hypersensitive GLP-1R form; Potency, µM (titrated, usually from 45.6 µM), for inactives: at the highest dose activation, most hits filed as activators; 0.007% of 380,000 active; AID 624172; note: % of control where 0% means no effect
HEK293 tox = cytotoxicity counter-screen for GLP-1 receptor inverse agonists. HEK293 cAMP-luciferase reporter cells, luminescence, 24 h. Potency, µM (series often up to 38.3 µM), for inactives: at the highest dose activity change, negative = inhibition, usual class: inhibitors. 0.13% of 410,000 active. AID 624418;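 note: loss of luciferase light is scored as toxicity; % is set by controls: 0 for no effect and ±100 for the full control effect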
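Step one: seed cells (200 cells/uL, DMEM with 10% Nu serum, 1% pen-strep). Step two: 12-hour incubation at 37 deg C. Step three: pin 23 nL compound, incubate 24 hr. Step four: add luciferase reagent, read luminescence 12 min later.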
Active calls of the source: *; i = inactive; ? = inconclusive; nt = no result given; [ ] = another dose, or the depositor's remark. In the library only some 1.7% were active in any assay of this set; here they are far more common. Calls come from the whole dose curve; as a rule, active = well fitted curve in the direction sought with a large enough effect; inconclusive = small, poorly fitted or top-dose-only effect, or another doubt; inactive = no such curve, though single readings can be large; an effect the other way counts as inactive or inconclusive. Potency is the fitted concentration of half-maximal effect.

SMILES	PTHR1 agonist	GLP-1R inv ag	GLP-1R agonist	HEK293 tox
Cc1cc(C(=O)OC(C)C(=O)Nc2nc(-c3ccccc3)cs2)c(C)o1 (stereo unspecified)	11%[57.5 µM]	10µM*	1%	1%
Cc1ccc(S(=O)(=O)NCC(NCc2ccc(F)cc2)c2ccccc2)cc1 (stereo unspecified)	-16%	11µM*	-3%	12%
CN(c1ncc(C(F)(F)F)cc1Cl)N1C(=O)C2ONC3(C(=O)CC(C)(C)CC3=O)C2C1=O (stereo unspecified)	i	-7%[7.66 µM]	-1%	-3%[7.66 µM]
C[C@@H](C(=O)NCc1ccco1)N1C(=O)N2CCc3c([nH]c4ccccc34)[C@@]2(C)C1=O	?	?	-3%	1%
O=c1c2oc3ccccc3c2n(Cc2ccc(Cl)cc2)c(=O)n1Cc1ccc2c(c1)OCO2	5%	-10%	nt	-5%
C/C(=N\NC(=O)c1nnn(-c2nonc2N)c1-c1cccs1)c1ccc(C)cc1	-4%	-11%	-4%	-11%
Fc1ccc(-[n+]2nc(Nc3ccccc3)sc2-c2c3ccccc3cc3ccccc23)cc1	-11%	11µM*	2%	?
CCO[C@H]1OC(C(=O)NCc2ccccc2)=C[C@@H](c2ccc(C(F)(F)F)cc2)[C@@H]1CCCO	-19%	10µM*	-4%	-1%
CCc1ccc(NC(=O)Cn2c(=O)nc(-c3ccccc3F)c3cc(Cl)ccc32)cc1	-20%	7%	nt	1%
Cc1cc(C)cc(NC(=O)CCS(=O)(=O)c2ccc3c(c2)oc(=O)n3C)c1	i	-5%	nt	-5%
O=c1c2ccccc2nc(-c2ccccc2)n1O	i	-8%	-5%	16%
CCOc1ccc(C(O)(c2ccccc2OC)C(CN2CCCC2)c2ccccc2)cc1 (stereo unspecified)	i	?	-3%	-14%
CCOC(=O)c1c(C)[nH]c(C)c1S(=O)(=O)N1CCC(C(=O)N2CCN(c3cccc(C)c3)C(C)C2)CC1 (stereo unspecified)	-4%	?	nt	-4%
CCOC(=O)/C(=C/c1c2ccccc2cc2ccccc12)NC(=O)c1ccccc1	-4%[57.5 µM]	4.5µM*	-2%	17%
Cn1cc(CN2CCCC(C(=O)Nc3cccc(-n4cccn4)c3)C2)cn1 (stereo unspecified)	-18%	-24%	-1%	-5%
COc1cccc(NC(=O)CN(C)C(=O)Cc2ccc3c(c2)CCC3)c1	-19%	?	2%	-15%
Cn1c(=O)[nH]c(=O)c2c1nc(N1CCCCC1)n2CCSc1nc2ccccc2o1	i	-18%	27%	1%
Cc1cccc(N(CC(O)Cn2c3ccccc3c3ccccc32)S(=O)(=O)c2ccc(F)cc2)c1 (stereo unspecified)	i	13µM*	nt	?
CCOc1ccccc1CN1CCc2nc(N3CCN(c4ccccc4F)CC3)ncc2C1	-13%	10µM*	nt	2%
NS(=O)(=O)c1ccc(CCNC(=O)C2COc3ccccc3C2)cc1 (stereo unspecified)	-45%	4%	nt	9%
Clc1ccccc1C1=Nn2c(nnc2-c2ccncc2)SC1	-5%	1.1µM*	-10%	0%
CCCOc1ccc(CSC(=N)N)cc1C(=O)OC	i	?	9%	-3%
c1ccc(CO/N=C(\c2ccc(C3CC3)nc2)C2CC2)cc1	-25%	7.9µM*	-2%	2%
CCC1CN(C(=O)Nc2cc(C)cc(C)c2)c2ccccc2O1 (stereo unspecified)	-12%	?	nt	2%
COc1ccc(OC)c(NC(=O)CSCc2cnn(-c3ccccc3)c2-n2cccc2)c1	-18%[57.5 µM]	11µM*	9%	-3%
SMILES	PTHR1 agonist	GLP-1R inv ag	GLP-1R agonist	HEK293 tox
O=C(Cn1cc(/C=N/NC(=O)c2cccc3ccccc23)c2ccccc21)Nc1ccc(F)cc1	i	1.6µM*	-1%	7%
N#CC1=C(N)OC2=C(C(=O)CC(c3ccco3)C2)C1c1ccc(OCc2c(F)cccc2Cl)cc1 (stereo unspecified)	-47%[57.5 µM]	10µM*	-14%	-2%
Cc1cc(C)c(/C=C/c2onc(C)c2S(=O)(=O)N2CCC(C(=O)Nc3ccc(Cl)c(C(F)(F)F)c3)CC2)c(C)c1	i	8%	nt	6%
CNC(=S)N/N=C(\C)c1ccc2c(c1)OCO2	i	10µM*	2%	?
O=C(N/N=C\c1ccncc1)c1ccccc1O	-9%	-6%	0%	18%
Cc1ccc(OCC(=O)Nc2ccc(S(=O)(=O)Nc3cc(C)nc(C)n3)cc2)c(Br)c1	i	-7%	nt	-11%
CC(O)CNCCCCOc1ccc(OCc2ccccc2)cc1 (stereo unspecified)	-4%	14µM*	-1%	-9%
CCc1ccccc1NC(=O)Cn1nnc(C(=O)Nc2ccc(OC)c(OC)c2)c1N	-24%	-11%	nt	1%
Cc1ccc(Cc2nc3ccccc3n2C(CCc2ccccc2)c2nc3ccccc3[nH]2)cc1 (stereo unspecified)	-5%	24%	nt	5%
O=C(OCCOc1cccc(Cl)c1)c1cc(S(=O)(=O)N2CCCCC2)ccc1N1CCOCC1	-16%	5.6µM*	-1%	-2%
O=C(NCC(c1cccs1)N1CCOCC1)c1cccc(S(=O)(=O)Nc2ccc(F)cc2)c1 (stereo unspecified)	i	-14%	-6%	3%
CCC1(c2cnc[nH]2)Cc2ccccc2C1	nt	nt	-1%	nt
CCCCC(=O)Nc1nnc(S(=O)(=O)N(C)Cc2ccc(Cl)cc2)s1	-25%	9%	nt	4%
Cc1ccc2c(c1)COc1c3ccc(C(=O)O)cc3nn1-2	-8%	1.3µM*	-9%	5%
Cc1ccc2occ(-c3cc(-c4ccc(Cl)cc4)nc4c3COc3ccccc3-4)c(=O)c2c1	-11%	9%	0%	1%
CN(C)CCNC(=O)C12CC3(C)CC(C)(CC(C)(C3)C1)C2	i	8.9µM*	3%	-23%
CC(C)CCn1c(Sc2nc3ccccc3o2)nc2c1c(=O)[nH]c(=O)n2C	-23%	4.5µM*	0%	5%
C=CCC[C@H](Cc1ccc(F)cc1)C(=O)OC[C@@H](Cc1c[nH]c2ccccc12)NC(=O)[C@@H](CC=C)CC(=O)N[C@@H](CO)Cc1ccccc1	7%	7.1µM*	3%	?
OCCN1CCN(CC/C=C2/c3ccccc3CSc3ccccc32)CC1	-23%	8.9µM*	4%	?
O=C1COc2cc(S(=O)(=O)NCc3ccco3)c(Cl)cc2N1	-24%	11%	nt	7%
CCc1cccc(NC2c3ccccc3C(=O)N2c2ccc(C)cn2)c1 (stereo unspecified)	-6%	13µM*	0%	28%
COc1cccc(C2CC(=O)Nc3c2c(=O)n(C)c2nc4ccccc4n32)c1OC (stereo unspecified)	i	6%	-8%	-11%
CCCCCCCCCCCCCCCC(=O)O[C@H]1[C@@H](O)[C@@H](O)[C@@H]([C@H](NC(=O)[C@@H]2C[C@@H](CCC)CN2C)[C@H](C)Cl)O[C@@H]1SC	nt	nt	-1%	nt
COc1cccc(/C=C(/C(=O)OCC(=O)NC2CCCC(C)C2C)c2ccccc2)c1 (stereo unspecified)	-23%	10µM*	10%	-6%
O=C(O)c1[nH]c2ccc(Cl)cc2c1CC(=O)N1CCN(C(=O)c2ccco2)CC1	i	9%	-24%	5%
O=C(c1nc(-c2ccc(Cl)cc2)n2c1CCCCC2)N1CCN(c2ccc(F)cc2)CC1	-16%	10µM*	nt	-14%
Fc1ccc(C(c2nnnn2C2CCCC2)N2CCc3ccccc32)cc1 (stereo unspecified)	-10%[57.5 µM]	?	-6%	4%
